Measured values reported in PubChem BioAssay (Tox21).
Inconclusive results are not listed. The source made the active and inactive calls. Unless noted, calls follow the shape of the dose curve; as a rule, active = well fitted curve in the direction sought with a large enough effect in the repeat runs; inconclusive = weak or mixed curves; inactive = no such curve, though single readings can be large; an effect the other way counts as inactive or inconclusive.

Key:
[1] = qHTS assay to identify small molecule HDAC inhibitors (AID 1259364); also: nearly all actives have a fitted effect of over 45% in size; also: potency is read from the fitted curve at half-maximal effect; as to activity change, negative = inhibition: top concentration of the series differs between compounds
Summary of the method: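 Homogeneous cell-based luminescent assay of endogenous class I/II HDAC activity; HCT-116 cells, 2 h compound exposure, 30 min HDAC-Glo development at RT.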

[2] = qHTS assay to identify small molecule HDAC inhibitors - cell viability counter screen (AID 1259365); also: series mostly up to about 92 µM; nearly all actives have a fitted effect of over 50% in size
Summary of the method: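 CellTiter-Glo luminescence (30 min, room temperature) reported viability after a 2 h compound exposure at 37 C. Cells: wild-type HCT-116, 1,500 per well, seeded the night before.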

[3] = qHTS assay to identify small molecule agonists of the sonic hedgehog signaling (Shh) pathway - cell viability counter screen (AID 1259366); also: nearly all actives have a fitted effect of over 50% in size
Summary of the method: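 Cytotoxicity counter screen: CellTiter-Fluor reagent added after 23 h compound exposure, then 1 h at 37C and fluorescence read. Cells were 3T3 Gli1-Luc, seeded 2,000 per well and dosed 4 h post-plating.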

[4] = qHTS assay to identify small molecule antagonists of the sonic hedgehog signaling (Shh) pathway - cell viability counter screen (AID 1259367); also: nearly all actives have a fitted effect of over 55% in size
Summary of the method: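 After a 4 hr settling period, 3T3 Gli1-Luc cells were treated with DMSO-dissolved chemicals and conditioned medium, kept 24 hr at 37C in 5% CO2, and assayed for viability by CellTiter-Fluor fluorescence following 1 hr reagent incubation.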

[5] = qHTS assay to identify small molecule agonists of the sonic hedgehog signaling (Shh) pathway (AID 1259368; calls by dose curve;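 also: NIH/3T3-derived 3T3Gli1-Luc cells carrying a stable Gli1-driven firefly luciferase reporter; series mostly up to about 92 µM; nearly all actives have a fitted effect of over 15% in size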)
Summary of the method: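 Steps: seed 3T3 Gli1-Luc cells, incubate 4 hr at 37 C, pin-transfer compounds in DMSO alongside a positive control, incubate 24 hr, add luciferase detection reagent, wait 30 min at room temperature, read luminescence.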

[6] = target: Estrogen receptor beta (Homo sapiens) (UniProt Q92731); experiment: qHTS assay to identify small molecule agonists of the estrogen receptor beta (ER-beta) signaling pathway (AID 1259377; active = well fitted activation curve with a large enough effect in the signal ratio in the repeat runs, not every such curve was filed as active; the % refers to the signal ratio)
Summary of the method: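 Ratiometric beta-lactamase FRET read-out came after 2 h substrate loading at room temperature. It followed 16 h compound treatment at 37C of GripTite HEK293T cells carrying a UAS-bla reporter, plated in 2% charcoal-stripped FBS medium.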

[7] = target: Estrogen receptor beta (Homo sapiens) (UniProt Q92731); experiment: qHTS assay to identify small molecule antagonists of the estrogen receptor beta (ER-beta) signaling pathway (AID 1259378; active = well fitted inhibition curve with a large enough effect in the signal ratio in the repeat runs, not every such curve was filed as active; the % refers to the signal ratio; also: potency is read from the fitted curve at half-maximal effect)
Summary of the method: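 ER-beta-UAS-bla HEK293T (GripTite) cells in 2% charcoal-stripped FBS medium were preincubated 6 hr at 37C, dosed with compound, then stimulated with 1 nM E2 (final) for 16 hr; beta-lactamase reporter read by B/G FRET fluorescence after 2 hr substrate loading.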

[8] = qHTS assay to identify small molecule agonists of the androgen receptor (AR) signaling pathway in the presence of an antagonist - cell viability counter screen (AID 1259379);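 also: MDA-kb2 human breast cancer cells carrying an MMTV luciferase reporter; series mostly up to about 92 µM; nearly all actives have a fitted effect of over 25% in size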
Summary of the method: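 Fluorescence from CellTiter-Fluor, added after 15 hr and read 1 hr later, gave cell viability. Cells were MDA-kb2 exposed to compounds (15 concentrations) in the presence of 3.0uM nilutamide at 37C, 0% CO2.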

[9] = qHTS assay to identify small molecule antagonists of the sonic hedgehog signaling (Shh) pathway (AID 1259369; calls by dose curve; also: nearly all actives have a fitted effect of over 45% in size)
Summary of the method: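 Inhibition of Shh signalling is measured as reduced Gli1-response-element firefly luciferase output in an NIH/3T3-derived stable reporter clone stimulated with conditioned medium for 24hr.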

[10] = qHTS assay to identify small molecule agonists of the estrogen receptor beta (ER-beta) signaling pathway - cell viability counter screen (AID 1259380); also: nearly all actives have a fitted effect of over 30% in size
Summary of the method: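 Same-well viability counter screen. Cells: ER-beta-UAS-bla HEK293T, plated 6 hr before compound, in 2% charcoal-stripped FBS. Compound exposure 16 hr, 37C; viability by CellTiter-Glo luminescence after 30 min at room temperature.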
% is scaled to controls: 0 for no effect and ±100 for the full control effect.

Sequence of Estrogen receptor beta (Homo sapiens) (Q92731 whole entry, looked up): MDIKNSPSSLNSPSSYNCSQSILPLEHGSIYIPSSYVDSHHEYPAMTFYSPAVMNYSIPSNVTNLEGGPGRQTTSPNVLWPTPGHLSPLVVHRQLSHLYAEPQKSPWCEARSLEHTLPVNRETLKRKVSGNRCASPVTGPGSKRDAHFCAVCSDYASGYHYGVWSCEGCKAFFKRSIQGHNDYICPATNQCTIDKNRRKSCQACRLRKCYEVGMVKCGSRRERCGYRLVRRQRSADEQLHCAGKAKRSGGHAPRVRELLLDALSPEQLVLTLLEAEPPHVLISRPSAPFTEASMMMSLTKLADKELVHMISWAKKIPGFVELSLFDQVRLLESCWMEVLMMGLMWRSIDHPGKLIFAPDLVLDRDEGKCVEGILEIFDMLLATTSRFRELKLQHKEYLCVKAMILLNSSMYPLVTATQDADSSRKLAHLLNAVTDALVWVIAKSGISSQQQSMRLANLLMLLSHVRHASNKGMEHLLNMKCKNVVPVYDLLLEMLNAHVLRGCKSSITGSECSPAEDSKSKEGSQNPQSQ

CCC(C)OC(C)CC (stereo not given)
active: Potency [7] 28.3 µM
inactive: Potency [1] | outcome [2] | outcome [3] | outcome [4] | outcome [5] | Potency [6] | outcome [8]

O=C(NCN1CCOCC1)c1cnccn1
inactive: Potency [1] | outcome [2] | outcome [3] | outcome [4] | outcome [5] | Potency [9] | outcome [8] | outcome [10]

O=C(CCCl)NCCc1ccccc1
inactive: Potency [1] | outcome [2] | outcome [3] | outcome [4] | outcome [5] | Potency [6] | Potency [7] | outcome [8] | outcome [10]

CCC/C=C(\C=O)CC
inactive: Potency [1] | outcome [2] | outcome [3] | outcome [4] | outcome [5] | Potency [6] | Potency [7] | outcome [8] | outcome [10]

CCCCCCCCCCCCCCCCCCOCCO
inactive: activity change, negative = inhibition [1] -2.36% [at 19 µM] | activity change, negative = cytotoxicity [2] 0.0538% [at 19 µM] | viability change, negative = cytotoxic [3] 1.32% [at 19 µM] | viability change, negative = cytotoxic [4] -0.0007% [at 19 µM] | activity change [5] -0.0679% [at 18.9 µM] | activation [6] -0.0155% [at 19 µM] | activity, negative = inhibition [7] 4.09% [at 19 µM] | activity change, negative = cytotoxicity [8] -11.2% [at 19 µM] | activity change, negative = cytotoxicity [10] -1.63% [at 19 µM]

CCOC(CN1CCN(CC(C)C(=O)c2ccccc2)CC1)c1ccccc1 (stereo not given)
inactive: activity change, negative = inhibition [1] 1.54% [at 19 µM] | activity change, negative = cytotoxicity [2] -3.08% [at 19 µM] | viability change, negative = cytotoxic [3] -6.98% [at 19 µM] | viability change, negative = cytotoxic [4] -0.0061% [at 19 µM] | activity change [5] 0.16% [at 18.9 µM] | activity change, negative = inhibition [9] -3.93% [at 19 µM] | activity change, negative = cytotoxicity [8] -6.08% [at 19 µM] | activity change, negative = cytotoxicity [10] -10.4% [at 19 µM]

CC(C)c1ccc(C=O)cc1
inactive: Potency [1] | outcome [2] | outcome [3] | outcome [4] | outcome [5] | Potency [9] | outcome [8] | outcome [10]

N[C@@H](CSCCCO)C(=O)O
inactive: activity change, negative = inhibition [1] -2.63% [at 19 µM] | activity change, negative = cytotoxicity [2] -0.57% [at 19 µM] | viability change, negative = cytotoxic [3] -0.254% [at 19 µM] | viability change, negative = cytotoxic [4] 1.48% [at 19 µM] | activity change [5] 0.782% [at 18.9 µM] | activation [6] -2.61% [at 19 µM] | activity, negative = inhibition [7] 0.481% [at 19 µM] | activity change, negative = cytotoxicity [8] -1.46% [at 19 µM] | activity change, negative = cytotoxicity [10] 7.76% [at 19 µM]

OCC(O)CN1CCN(c2ccccc2)CC1 (stereo not given)
inactive: Potency [1] | outcome [2] | outcome [3] | outcome [4] | outcome [5] | Potency [9] | outcome [8] | outcome [10]

Cc1c(NC(=O)c2cccnc2)c(=O)n(-c2ccccc2)n1C
inactive: Potency [1] | outcome [2] | outcome [3] | outcome [4] | outcome [5] | outcome [8]

COc1c2occc2c(OC)c2c(=O)cc(C)oc12
inactive: Potency [1] | outcome [2] | outcome [3] | outcome [4] | outcome [5] | outcome [8]

CC(=O)O[Si](C)(OC(C)=O)OC(C)=O
inactive: Potency [1] | outcome [2] | outcome [3] | outcome [4] | outcome [5] | Potency [9] | outcome [8] | outcome [10]

O=C(CN1CCNCC1)NC1CCCCC1
inactive: Potency [1] | outcome [2] | outcome [3] | outcome [4] | outcome [5] | Potency [9] | outcome [8] | outcome [10]

OCC1(CO)COCOC1
inactive: Potency [1] | outcome [2] | outcome [3] | outcome [4] | outcome [5] | Potency [6] | Potency [7] | outcome [8] | outcome [10]

CN1C[C@@H]2C[C@H]1CN2c1cc2c(cc1F)c(=O)c(C(=O)O)cn2C1CC1
inactive: activity change, negative = inhibition [1] 2.17% [at 19 µM] | activity change, negative = cytotoxicity [2] 5.3% [at 19 µM] | viability change, negative = cytotoxic [3] -1.9% [at 19 µM] | viability change, negative = cytotoxic [4] 0.743% [at 19 µM] | activity change [5] -1.48% [at 18.9 µM] | activity change, negative = inhibition [9] -3.45% [at 19 µM] | activity change, negative = cytotoxicity [8] 0.0403% [at 19 µM] | activity change, negative = cytotoxicity [10] 1.14% [at 19 µM]

CC(=O)CCC1=C(C)CCCC1(C)C
inactive: Potency [1] | outcome [2] | outcome [3] | outcome [4] | outcome [5] | Potency [6] | Potency [7] | outcome [8] | outcome [10]

CCCCCCCCCCCCCBr
inactive: Potency [1] | outcome [2] | outcome [3] | outcome [4] | outcome [5] | Potency [9] | outcome [8] | outcome [10]

CC(=O)O[C@H]1C[C@@H]2CC[C@@]1(C)C2(C)C
inactive: Potency [1] | outcome [2] | outcome [3] | outcome [4] | outcome [5] | Potency [6] | Potency [7] | outcome [8] | outcome [10]

CC(C)Nc1ccccc1
inactive: Potency [1] | outcome [2] | outcome [3] | outcome [4] | outcome [5] | Potency [6] | outcome [8]

Cc1ccc(C(C)NC(=O)[C@@H](NC(=O)OC(C)C)C(C)C)cc1 (stereo not given in full)
inactive: Potency [1] | outcome [2] | outcome [3] | outcome [4] | outcome [5] | Potency [9] | outcome [8] | outcome [10]

O=C1NC(c2ccccc2)(c2ccccc2)C(=O)N1COP(=O)(O)O
inactive: Potency [1] | outcome [2] | outcome [3] | outcome [4] | outcome [5] | Potency [9] | outcome [8] | outcome [10]

Cc1cccc(Cl)c1
inactive: Potency [1] | outcome [2] | outcome [3] | outcome [4] | outcome [5] | Potency [6] | outcome [8] | outcome [10]

Cn1c(=O)c2c(ncn2CCO)n(C)c1=O
inactive: Potency [1] | outcome [2] | outcome [3] | outcome [4] | outcome [5] | Potency [6] | Potency [7] | outcome [8]

ONc1ccccc1
active: Potency [1] 27 µM
inactive: outcome [2] | outcome [3] | outcome [4] | outcome [5] | Potency [9] | outcome [8] | outcome [10]

CC/C(C)=N\O[Si](C)(O/N=C(\C)CC)O/N=C(\C)CC
inactive: Potency [1] | outcome [2] | outcome [3] | outcome [4] | outcome [5] | Potency [9] | outcome [8] | outcome [10]

C[Si]1(C)O[Si](C)(C)O[Si](C)(C)O[Si](C)(C)O[Si](C)(C)O1
inactive: Potency [1] | outcome [2] | outcome [3] | outcome [4] | outcome [5] | Potency [9] | outcome [8] | outcome [10]

CCCCCCC1(C)CCC(=O)O1 (stereo not given)
inactive: Potency [1] | outcome [2] | outcome [3] | outcome [4] | outcome [5] | Potency [9] | outcome [8] | outcome [10]

CC1(C)Oc2ccc(C#N)cc2[C@@H](N2CCCC2=O)[C@@H]1O
inactive: Potency [1] | outcome [2] | outcome [3] | outcome [4] | outcome [5] | Potency [6] | outcome [8] | outcome [10]

OCC1CCC(CO)CC1 (stereo not given)
inactive: Potency [1] | outcome [2] | outcome [3] | outcome [4] | outcome [5] | Potency [6] | Potency [7] | outcome [8] | outcome [10]
